Inconclusive results are not listed. Entries that show only a call come without a potency. Values without a mark were called inactive. Active and inactive are the calls of the source. Calls follow the shape of the dose curve; as a rule, active = well fitted curve in the direction sought with a large enough effect; inconclusive = small, poorly fitted or top-dose-only effect, or another doubt; inactive = no such curve, though single readings can be large; an effect the other way counts as inactive or inconclusive.
target: Cellular tumor antigen p53 (Homo sapiens) (UniProt P04637); experiment: Primary qHTS for small molecule compounds that upregulate eGFP-tagged delta133p53alpha (in N-terminal) cells. (AID 2060322); conditions: NCI-H358 eGFP-delta133p53alpha fluorescence, 24 h; activation: stronger effect = higher value; also: nearly all actives have a fitted effect of over 75% in size; also: potency is read from the fitted curve at half-maximal effect;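 as to activation: cells pre-induced with doxycycline then dosed without doxycycline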
Summary of the method: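 NCI-H358 cells pre-induced 24 h with 10 ng/ml doxycycline for eGFP-delta133p53alpha, plated dox-free and exposed 24 h at 37C to titrated compounds. Fixed, Hoechst-stained; gated GFP peak intensity by laser scanning cytometry, normalized to DMSO (0%) and 57.5 uM 5-azacytidine (100%).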

Cellular tumor antigen p53 (Homo sapiens), sequence (P04637 whole entry, looked up): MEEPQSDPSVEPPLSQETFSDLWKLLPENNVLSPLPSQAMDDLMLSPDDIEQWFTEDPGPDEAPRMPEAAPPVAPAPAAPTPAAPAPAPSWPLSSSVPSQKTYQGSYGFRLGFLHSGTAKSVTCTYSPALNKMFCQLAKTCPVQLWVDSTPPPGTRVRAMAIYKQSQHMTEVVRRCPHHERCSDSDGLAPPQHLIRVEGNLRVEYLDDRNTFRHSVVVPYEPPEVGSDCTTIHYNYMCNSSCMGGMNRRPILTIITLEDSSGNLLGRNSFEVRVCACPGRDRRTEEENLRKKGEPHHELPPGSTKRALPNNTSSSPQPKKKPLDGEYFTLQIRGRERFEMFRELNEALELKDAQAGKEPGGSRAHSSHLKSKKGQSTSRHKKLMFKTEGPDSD

Compound | activation | Potency
Cc1cc(F)ccc1-c1nc(NCCN=C(N)NC#N)nc2c1ccc(=O)n2-c1c(F)cccc1F | -4.46% | –
CCC(C)/C=C(C)/C=C/C1=CC2=C(Cl)C(=O)C(C)(OC(C)=O)C(=O)C2=CN1C(CC(=O)O)C(=O)O (stereo not given) | 9.82% | –
COc1ccc([C@H]2OC[C@H]3O[C@@H](O[C@H]4[C@@H]2NC[C@@H]4O)[C@H](O)[C@H]3O)cc1 | – | 5.24 µM (active)
CCC(C)CNCC(=O)N1CCC2SC=CC2C1COc1cccc(C)c1 (stereo not given) | 17.9% | –
COc1c2c(c(C)c3c1C(=O)OC3)OC1(C)CC(O)C34OC(OC)(CCC3(C)C1C2)OC4(C)CO (stereo not given) | 13% | –
O=C(OCC1OC(Oc2ccc(O)cc2COC(=O)C2(O)C(O)CCC(=O)C2OC(=O)C2C=CCC2)C(OC(=O)C2C=CCC2)C(O)C1O)C1C=CCC1 (stereo not given) | -3.05% | –
C[C@@H]1CC[C@]2(C(=O)O[C@@H]3O[C@H](CO[C@@H]4O[C@H](CO)[C@@H](O[C@@H]5O[C@@H](C)[C@H](O)[C@@H](O)[C@H]5O)[C@H](O)[C@H]4O)[C@@H](O)[C@H](O)[C@H]3O)CC[C@]3(C)C(=CCC4[C@@]5(C)C[C@@H](O)[C@H](O)[C@@](C)(CO)C5CC[C@]43C)C2[C@H]1C (stereo not given in full) | -19.6% | –
CC(C)C1(O[C@@H]2O[C@H](CO)[C@@H](O)[C@H](O)[C@H]2O)CC=C(CO)CC1 (stereo not given in full) | 17.9% | –
CC#C[C@@H](CC(=O)O)c1ccc(OCc2ccc(CN3CCC4(C=Cc5ccccc54)CC3)s2)cc1 | 4.46% | –
CC(=O)OC1C(CO)OC(O[C@H]2[C@H](OC(=O)[C@]34CCC(C)(C)C[C@H]3C3=CCC5[C@@]6(C)CC[C@H](O[C@@H]7O[C@H](C(=O)O)[C@@H](O)[C@H](O[C@@H]8OC[C@@H](O)[C@H](O)[C@H]8O)[C@H]7O[C@@H]7O[C@H](CO)[C@H](O)[C@H](O)[C@H]7O)[C@@](C)(C=O)C6CC[C@@]5(C)[C@]3(C)C[C@H]4O)O[C@H](C)[C@H](OC3OC(C)C(OC4OCC(O)C(O)C4O)C(O)C3O)[C@@H]2O)C(O)C1O (stereo not given in full) | 4.58% | –
CC1(C)CC[C@]2(C(=O)O[C@@H]3O[C@H](CO)[C@@H](O)[C@H](O)[C@H]3O)CC[C@]3(C)C(=CCC4[C@@]5(C)C[C@@H](O)[C@H](O)[C@@](C)(CO)C5CC[C@]43C)C2C1 (stereo not given in full) | 8.4% | –
CC1CC(O)C2(C)C(C(=O)O)=CCCC2C1(C)CCc1ccoc1 (stereo not given) | 8.93% | –
CC(=O)O[C@@H]1C[C@@]2(C)C(CC[C@]3(C)C2CC=C2C4CC(C)(C)CC[C@]4(C(=O)O)CC[C@]23C)C(C)(C)[C@H]1O (stereo not given in full) | 13.4% | –
CC(C)C[C@@H](N)C(=O)N[C@H]1C(=O)N[C@@H](CC(N)=O)C(=O)N[C@H]2C(=O)N[C@H]3C(=O)N[C@H](C(=O)N[C@H](C(=O)O)c4cc(O)cc(O)c4-c4cc3ccc4O)[C@H](O)c3ccc(c(Cl)c3)Oc3cc2cc(c3O[C@@H]2O[C@H](CO)[C@@H](O)[C@H](O)[C@H]2O[C@H]2C[C@](C)(N)[C@H](O)[C@H](C)O2)Oc2ccc(cc2Cl)[C@H]1O | 6.33% | –
COc1ccc(-n2c(SCC#N)nc3sc4c(c3c2=O)CCCC4)cc1 | -16.1% | –
CC1=C(C)C(=O)OC(C(C)C2C(O)CC3C4C5OC5C5(O)CC(OC6OC(CO)C(OC7OC(C)C(O)C(O)C7O)C(O)C6O)CC(O)C5(C)C4CCC32C)C1 (stereo not given) | -6.87% | –

target: Aldehyde dehydrogenase, mitochondrial (Homo sapiens) (UniProt P05091); experiment: qHTS for Inhibitors of the Aldehyde Dehydrogenase Family (ALDH2) Primary screen (AID 2061308); conditions: ALDH2 enzyme inhibition qHTS, 1536-well; series mostly up to 56 µM; also: nearly all actives have a fitted effect of over 55% in size

Compound | Potency | activity change, negative = inhibition
COc1cc(C(C)=O)ccc1O[C@@H]1O[C@H](CO[C@@H]2OC[C@@H](O)[C@H](O)[C@H]2O)[C@@H](O)[C@H](O)[C@H]1O | inactive | –
CC1OC(OC2C(C)OC(OC3C(OC(=O)/C=C/c4ccc(O)cc4)C(CO)OC(OC4(COC(=O)/C=C/c5ccc(O)cc5)OC(CO)C(O)C4O)C3OC3OCC(O)(CO)C3O)C(O)C2O)C(O)C(O)C1O (stereo not given) | inactive | –
C/C=C/C=C/C=C/C(=O)O[C@@H]1[C@@H](OC)C2=C(C(=O)N(C(C)C(=O)O)C2)[C@@]2(C)CCCC(C)(C)[C@H]12 (stereo not given in full) | inactive | –
CC1(C)CC[C@@]2(C(=O)O[C@@H]3O[C@H](CO)[C@@H](O)[C@H](O)[C@H]3O)C(C1)C1=CCC3[C@@]4(C)CC[C@@H](O[C@@H]5O[C@H](C(=O)O)[C@@H](O[C@@H]6OC[C@@H](O)[C@H](O)[C@H]6O)[C@H](O[C@@H]6OC[C@](O)(CO)[C@H]6O)[C@H]5O)C(C)(C)C4CC[C@@]3(C)[C@]1(C)C[C@H]2O (stereo not given in full) | inactive | –
CC(=O)OC1C(OC(=O)c2ccccc2)C2C(=C(C)CCC2(C)C)C23CCC(C)(C2)C(=O)CC13 (stereo not given) | inactive | –
C[C@@H]1O[C@@H](O[C@H]2[C@H](O)[C@@H](O[C@@H]3O[C@H](CO)[C@H](O)[C@H](O)[C@H]3O)[C@H](O[C@H]3CC[C@@]4(C)C(CC[C@]5(C)C4CC=C4[C@@H]6CC(C)(C)CC[C@]6(C(=O)O[C@@H]6O[C@H](CO)[C@@H](O)[C@H](O)[C@H]6O)CC[C@]45C)C3(C)C)O[C@@H]2C(=O)O)[C@H](O)[C@H](O)[C@H]1O (stereo not given in full) | inactive | –
Cc1ccc(C)c(S(=O)(=O)n2cnc3ccccc32)c1 | inactive | –
CC(C)C(C(=O)N(C)C(C)C(N)=O)N(C)C(=O)C1CCCN1C(=O)/C=C/C=C/C(O)C(C)O (stereo not given) | inactive | –
C=C(C(=O)O)[C@@H]1CC[C@H](C)[C@@H]2CC(=O)C(C)=C2C1 | inactive | –
COCC(=O)N1CCc2cc(-c3csc(NC(=O)c4cc(OC)cc(OC)c4)n3)ccc21 | inactive | –
CC1=CC[C@@]2(C)CC[C@@](O)(C(C)C)[C@@H]2[C@@H](O)C1 | inactive | –
CC(C(O)c1ccccc1)N(C)CCOC(c1ccccc1)c1ccccc1 (stereo not given) | inactive | –
COc1c2c(c(C)c3c1C(=O)OC3)OC1(C)CC(O)C(C(C)(C)O)C(C)(CCC(=O)O)C1C2 (stereo not given) | inactive | –
CC(=O)O[C@H]1C[C@@](O)(C(C)C)[C@@H]2[C@@H](OC(=O)c3ccc(O)cc3)CC(C)=CC[C@@]12C | inactive | –
NC1Nc2ccccc2C1(N)CC1NC(=O)C(Cc2ccccc2)NC(=O)C(Cc2ccccc2)NC1=O (stereo not given) | inactive | –
COC1CC(=O)CCC(C)OC(=O)CC1O (stereo not given) | inactive | –
CC(C)CC(=O)OC[C@@]1(O)C[C@@]23CC[C@H]4[C@@](C)(CCC[C@@]4(C)C(=O)O)[C@@H]2CC[C@@H]1C3 | inactive | –

Compound | Potency | activity change, negative = inhibition
C=CC1C(O[C@@H]2O[C@H](CO)[C@@H](O)[C@H](O)[C@H]2O)OC=C(C(=O)OC)C1CC(=O)O (stereo not given in full) | inactive | –
CC1(C)C2CC=C(COC3OC(COC4OCC(O)(CO)C4O)C(O)C(O)C3O)C1C2 (stereo not given) | inactive | –
CC(=O)C=C=C1C(C)(C)CC(O[C@@H]2O[C@H](CO)[C@@H](O)[C@H](O)[C@H]2O)CC1(C)O (stereo not given in full) | inactive | –
C=C1CCC2C(C)(C)C(O)CCC2(C)C1CCC(C)CCO (stereo not given) | inactive | –
C=CC1(C)CC(OC(=O)C(=C)C(O)COC(C)=O)C(C(=C)C(=O)OC)C(O)C1C(=C)CO (stereo not given) | inactive | –
C[C@@H]1O[C@@H](O[C@H]2[C@H](O[C@H]3[C@H](O[C@H]4CC[C@@]5(C)C(CC[C@]6(C)C5CC=C5[C@@H]7CC(C)(C)C[C@@H](O)[C@]7(C)CC[C@]56C)[C@@]4(C)CO)O[C@H](C(=O)O)[C@@H](O)[C@@H]3O)O[C@H](CO)[C@H](O)[C@@H]2O)[C@H](O)[C@H](O)[C@H]1O (stereo not given in full) | inactive | –
CC1(C)CC[C@]2(C(=O)O[C@@H]3O[C@H](CO)[C@@H](O)[C@H](O)[C@H]3O)CC[C@]3(C)C(=CCC4[C@@]5(C)CC[C@H](O[C@@H]6O[C@H](C(=O)O)[C@@H](O)[C@H](O)[C@H]6OC6OC(CO)C(O)C(O)C6O)C(C)(C)C5CC[C@]43C)[C@@H]2C1 (stereo not given in full) | inactive | –
Cc1cc(F)ccc1-c1nc(NCCN=C(N)NC#N)nc2c1ccc(=O)n2-c1c(F)cccc1F | inactive | –
CCC(C)/C=C(C)/C=C/C1=CC2=C(Cl)C(=O)C(C)(OC(C)=O)C(=O)C2=CN1C(CC(=O)O)C(=O)O (stereo not given) | inactive | –
COc1ccc([C@H]2OC[C@H]3O[C@@H](O[C@H]4[C@@H]2NC[C@@H]4O)[C@H](O)[C@H]3O)cc1 | inactive | –
CCC(C)CNCC(=O)N1CCC2SC=CC2C1COc1cccc(C)c1 (stereo not given) | inactive | –
COc1c2c(c(C)c3c1C(=O)OC3)OC1(C)CC(O)C34OC(OC)(CCC3(C)C1C2)OC4(C)CO (stereo not given) | inactive | –
O=C(OCC1OC(Oc2ccc(O)cc2COC(=O)C2(O)C(O)CCC(=O)C2OC(=O)C2C=CCC2)C(OC(=O)C2C=CCC2)C(O)C1O)C1C=CCC1 (stereo not given) | inactive | –
C[C@@H]1CC[C@]2(C(=O)O[C@@H]3O[C@H](CO[C@@H]4O[C@H](CO)[C@@H](O[C@@H]5O[C@@H](C)[C@H](O)[C@@H](O)[C@H]5O)[C@H](O)[C@H]4O)[C@@H](O)[C@H](O)[C@H]3O)CC[C@]3(C)C(=CCC4[C@@]5(C)C[C@@H](O)[C@H](O)[C@@](C)(CO)C5CC[C@]43C)C2[C@H]1C (stereo not given in full) | inactive | –
CC(C)C1(O[C@@H]2O[C@H](CO)[C@@H](O)[C@H](O)[C@H]2O)CC=C(CO)CC1 (stereo not given in full) | inactive | –
CC#C[C@@H](CC(=O)O)c1ccc(OCc2ccc(CN3CCC4(C=Cc5ccccc54)CC3)s2)cc1 | inactive | –
CC(=O)OC1C(CO)OC(O[C@H]2[C@H](OC(=O)[C@]34CCC(C)(C)C[C@H]3C3=CCC5[C@@]6(C)CC[C@H](O[C@@H]7O[C@H](C(=O)O)[C@@H](O)[C@H](O[C@@H]8OC[C@@H](O)[C@H](O)[C@H]8O)[C@H]7O[C@@H]7O[C@H](CO)[C@H](O)[C@H](O)[C@H]7O)[C@@](C)(C=O)C6CC[C@@]5(C)[C@]3(C)C[C@H]4O)O[C@H](C)[C@H](OC3OC(C)C(OC4OCC(O)C(O)C4O)C(O)C3O)[C@@H]2O)C(O)C1O (stereo not given in full) | – | -12.7% [at 11.2 µM]

Reference: PubChem BioAssay (NCATS)
